Screening data deposited in PubChem BioAssay by National Center for Advancing Translational Sciences (NCATS).
Shown are actives, neighbours in structure and some others; about 19% of the full set was active somewhere.
DT40 TDP1 no CPT: qHTS for Inhibitors of human tyrosyl-DNA phosphodiesterase 1 (TDP1): qHTS in cells in absence of CPT; Potency, µM (top dose mostly 46.2 µM), for inactives: at the top dose activity change, negative = growth inhibition, hits mostly inhibitors; actives 15% (n = 420,000); DT40 Tdp1-/- hTDP1 cells, no CPT, ATP luminescence, 48 h; note: nearly all actives have a fitted effect of over 55% in size
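Cells were dispensed at 400 per well, compounds added by pin tool, plates incubated ≥48 hr at 37 °C, then CellTiter-Glo added for 30 min at room temperature before luminescence reading. Line: DT40 Tdp1-/- complemented with hTDP1; camptothecin omitted.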
KB-3-1 cytotox: kills parental KB-3-1 adenocarcinoma cells; KB-3-1 viability, CellTiter-Glo ATP luminescence, 72 h; Potency, µM (doses to about 46.1 µM), usual class: cytotoxic; actives 1.4% (n = 400,000); AID 1347075; note: nearly all actives have a fitted effect of over 60% in size
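Screening of KB-3-1 cells (DMEM, 10% FBS, phenol-red free) ran from lowest to highest compound concentration; after 72 h at 37 °C viability was read luminescently and curves fitted.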
KB-V1 MDR tox: kills drug-selected multidrug resistant KB-V1 cells; actives 3.4% (n = 400,000); AID 1347076; Potency, µM (titrated, usually from 46.1 µM), actives largely listed as cytotoxic; KB-V1 MDR cells viability, CellTiter-Glo, 72 h; note: nearly all actives have a fitted effect of over 60% in size
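Cytotoxicity toward P-gp-expressing KB-V1 cells was determined as loss of CellTiter-Glo luminescence after 72 h at 37 degrees C. Compounds were tested in quantitative HTS format across a concentration range, with curves fitted to normalized data.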
HT1080 IDH1KD tx: kills HT-1080 cells with IDH1 knockdown. actives 2% (n = 360,000). AID 686971. Potency, µM (highest dose often 46.1 µM), for inactives: at the top dose activity, negative = toxicity, usual class: cytotoxic. HT-1080 IDH1 knockdown viability, ATP luminescence, 48 h;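 note: 0% = DMSO wells and -100% = cell-free medium wells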
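CellTiter-Glo luminescence after 48 h compound exposure at 37 degrees C of IDH1-knockdown HT-1080 cells in 5% FBS RPMI. %Activity scaled between DMSO wells and cell-free media wells, with curves fitted and assigned curve classes.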
HT1080-NT tox: kills 2HG-producing HT-1080-NT fibrosarcoma cells; actives 1.6% (n = 360,000); HT-1080-NT fibrosarcoma viability, CellTiter-Glo ATP luminescence, 48 h; Potency, µM (titrated, usually from 46.1 µM), for the others: top-dose activity, negative = less viability, most hits filed as cytotoxic;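 note: NT is the 2HG producing partner of a matched IDH1 knockdown line; 0% = DMSO-treated cells and -100% = media-only wells without cells; nearly all actives have a fitted effect of over 55% in size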
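HT-1080-NT fibrosarcoma cells (2HG-overproducing), 750 cells/well in RPMI with 5% FBS, dosed after 2 h and incubated 48 h at 37C. CellTiter-Glo luminescence normalized to DMSO and no-cell wells; concentration-response curves fitted and classed.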
DT40 TDP1 CPT: growth inhibition of DT40 Tdp1-/-;hTDP1 cells with camptothecin (screen for TDP1 inhibitors); chicken DT40 Tdp1-/-;hTDP1 cells + 20 nM CPT, ATP luminescence, 48 h; actives 12% (n = 420,000); AID 686979; Potency, µM (series often up to 46.2 µM), for inactives: at the top dose activity change, negative = growth inhibition, hits mostly inhibitors; note: nearly all actives have a fitted effect of over 55% in size
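Chicken DT40 Tdp1-/- cells stably complemented with human TDP1 were seeded at 400 cells/well in medium containing 20 nM camptothecin, exposed to pin-transferred compounds, and grown at 37 °C for at least 48 hr. Viability was read as ATP luminescence.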
* marks the source's active call; other numbers are inactive results; i = inactive; ? = inconclusive; . = not tested or not shown. Calls come from the whole dose curve; as a rule, active = well fitted curve in the direction sought with a large enough effect; inconclusive = small, poorly fitted or top-dose-only effect, or another doubt; inactive = no such curve, though single readings can be large; an effect the other way counts as inactive or inconclusive. Unless noted, % is set by controls: 0 for no effect and ±100 for the full control effect; potency is the fitted concentration of half-maximal effect.

SMILES	DT40 TDP1 no CPT	KB-3-1 cytotox	KB-V1 MDR tox	HT1080 IDH1KD tx	HT1080-NT tox	DT40 TDP1 CPT
Cc1cccc(-n2nnnc2SCC(=O)c2cc(C)n(Cc3ccco3)c2C)c1	?	i	18µM*	?	-20%	?
CCCCCc1cc(=O)oc2c(C(CCN3CCCC3)c3cc(OC)c(OC)c(OC)c3)c(OC)cc(OC)c12 (stereo unspecified)	16µM*	?	i	?	?	5.8µM*
CN(CC(=O)Nc1cccc(S(=O)(=O)NC2=NCCCCC2)c1)Cc1ccc(C(C)(C)C)cc1	21µM*	i	?	-18%	?	29µM*
CCOC(=O)C1CCN(C(=O)CCc2c(C)nc3cc(-c4ccc(OC)cc4OC)nn3c2C)CC1	?	i	i	21%	7%	?
NC1=NC[C@H](CC2CCCCC2)N1CCc1cc(C(F)(F)F)cc(C(F)(F)F)c1	7.3µM*	?	?	?	?	5.8µM*
CC(C)(CO)Cc1cc(C(C)(C)C)c(O)c(C(C)(C)C)c1	?	i	i	?	?	18µM*
Cc1ccc(C(C)C)c(OCCSc2nc(-c3ccccc3F)nc3cc(=O)[nH]n23)c1	?	?	i	.	.	?
Cc1ccc2nc(COc3ccccc3NC(=O)C(C)(C)C)cc(=O)n2c1	?	i	i	.	.	?
COc1ccc(OC)c(NC(=O)CSc2nnc(-c3ccco3)n2-c2ccccc2)c1	?	i	?	-5%	-2%	21µM*
CN1OC[C@@H]2CN(C(=O)c3ccco3)[C@H](c3ccc(-c4ccc(C#N)cc4)cc3)C[C@@H]21	?	i	?	-10%	-5%	?
O=C(COC(=O)c1n[nH]c2ccccc12)NC(=O)NC12CC3CC(CC(C3)C1)C2	9.2µM*	i	i	-19%	-13%	13µM*
Cc1ccccc1-c1nc(CN2CCC(C(=O)NC3CC3)CC2)c(C)o1	1%	i	i	25%	2%	-6%
COc1ccc(C(O)c2nccn2Cc2ccccc2)cc1 (stereo unspecified)	-14%	i	i	2%	-1%	-29%
Cc1ccc2oc(-c3cccc(NC(=O)c4cccc5c(Cl)cccc45)c3)nc2c1	5%	i	?	.	.	1%
COc1ccc(C(=O)NC(Nc2ccccc2)C(Cl)(Cl)Cl)cc1 (stereo unspecified)	?	?	8.2µM*	-18%	-6%	-23%
O=C(NC1CCCCC1)C(c1cccc2ccccc12)n1c(=O)c(-c2cc3ccccc3[nH]2)nc2ccccc21 (stereo unspecified)	13µM*	i	i	18µM*	21µM*	?
CCOC(=O)c1cc(OC(=O)c2ccc(OC)c(OC)c2)n(-c2ccccc2)n1	.	i	i	.	.	.
CCC(=O)N1CCN(c2ccc(NC(=O)c3ccc4c(c3)OCCO4)cc2)CC1	10%	i	i	?	-28%	-16%
O=C(NC1CCCCC1)C(c1ccnc2ccccc12)N1CCc2ccccc2C1 (stereo unspecified)	?	i	i	-11%	-7%	?
COCCC(=O)N1CCC(Oc2ccc(C(=O)NCCCC3CCCC3)cc2)CC1	21µM*	.	.	-13%	0%	21µM*
CCOc1ccc(-c2nc3c(c(SCC(=O)N4CCCCC4)n2)Cc2cc(C)ccc2O3)cc1	?	i	?	.	.	?
C=CSc1sc(Cl)c(N(CC)CC)c1[N+](=O)[O-]	-23%	i	i	14%	14%	-18%
Cc1ccc(N(C)S(=O)(=O)c2c[nH]c3ccc([N+](=O)[O-])cc23)cc1	-4%	i	i	-1%	-15%	-8%
COc1cccc(C(C)NC(=O)C2CCCC2)c1 (stereo unspecified)	0%	i	i	0%	16%	-1%
COc1ccccc1Oc1ccc(N2CC(C(=O)OCC(=O)c3ccccc3)CC2=O)cc1 (stereo unspecified)	20%	i	i	9%	10%	-11%
